Hits are enriched below; roughly 7.5% of the tested compounds scored in any of these assays.
Rab9 promoter act: activators of Rab9 promoter | Huh7 Rab9 promoter-luciferase reporter, luminescence, 24 h | Potency, µM (series often up to 9.22 µM), for inactives: at the top dose activation, negative = inhibition, most hits filed as activators | 320,000 compounds, 2.8% hits | AID 485297; further: % of control where 0% means no effect; nearly all actives have a fitted effect of over 60% in size
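Using Huh7 cells stably transfected with Rab9 promoter–luciferase, compounds were incubated 24 h at 37 °C, 5% CO2; luciferase luminescence was read 10 min after reagent addition.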
NPC1 prom act: activators of NPC1 promoter; Potency, µM (highest dose often 9.22 µM), without a hit: at the top dose activation, most hits filed as activators; 320,000 compounds, 2.4% hits; Huh7 NPC1 promoter luciferase reporter, 24 h; further: % of control where 0% means no effect; nearly all actives have a fitted effect of over 60% in size
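Huh7 reporter cells (NPC1 promoter driving luciferase) are dosed with compound for 24 h at 37 °C, 5% CO2; luciferase detection reagent is then added and luminescence measured after 10 min at ambient temperature.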
SMN2 splice up: enhancers of SMN2 splice variant expression; HEK293 SMN2-luciferase splicing reporter, luminescence, 30-36 h; Potency, µM (top dose mostly 46.1 µM), inactives show top-dose activity change, positive = activation, usual class: activators; 210,000 compounds, 2.8% hits; AID 1458; further: % of control where 0% means no effect; nearly all actives have a fitted effect of over 55% in size
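HEK293 cells carry an SMN2 […]–luciferase reporter in which exon 7 inclusion puts luciferase in frame. Cells were plated 10-12 h before compound addition, then incubated 30-36 h at 37C. ONE-Glo luminescence was read; sodium butyrate at 4.5 mM final served as control.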
ELG1 genotox: inducers of genotoxicity in HEK293T ELG1-luciferase cells. HEK293T ELG1-luciferase reporter, luminescence, 16 h. Potency, µM (highest dose often 46 µM), for the others: top-dose activity change, positive = activation, hits mostly activators. 330,000 compounds, 1.3% hits. AID 504466; further: % of control where 0% means no effect; nearly all actives have a fitted effect of over 60% in size
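Cells (2,000/well) expressing the ELG1-luciferase fusion are dosed by pin tool and kept 16 hr at 37 °C, 5% CO2. Signal comes from ONE-Glo luciferase reagent after 30 min at room temperature.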
FLuc counter: firefly luciferase modulation, counter-screen for miR-21 project; P08659; 360,000 compounds, 6.9% hits; purified FLuc, Km substrates, luminescence inhibition; AID 588342; Potency, µM (titrated, usually from 57.5 µM), without a hit: at the highest dose activity change, negative = inhibition, actives largely listed as inhibitors;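 further: plate controls were vehicle for no effect and reference inhibitor for full effect; nearly all actives have a fitted effect of over 55% in size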
Target sequence (P08659 whole entry, looked up): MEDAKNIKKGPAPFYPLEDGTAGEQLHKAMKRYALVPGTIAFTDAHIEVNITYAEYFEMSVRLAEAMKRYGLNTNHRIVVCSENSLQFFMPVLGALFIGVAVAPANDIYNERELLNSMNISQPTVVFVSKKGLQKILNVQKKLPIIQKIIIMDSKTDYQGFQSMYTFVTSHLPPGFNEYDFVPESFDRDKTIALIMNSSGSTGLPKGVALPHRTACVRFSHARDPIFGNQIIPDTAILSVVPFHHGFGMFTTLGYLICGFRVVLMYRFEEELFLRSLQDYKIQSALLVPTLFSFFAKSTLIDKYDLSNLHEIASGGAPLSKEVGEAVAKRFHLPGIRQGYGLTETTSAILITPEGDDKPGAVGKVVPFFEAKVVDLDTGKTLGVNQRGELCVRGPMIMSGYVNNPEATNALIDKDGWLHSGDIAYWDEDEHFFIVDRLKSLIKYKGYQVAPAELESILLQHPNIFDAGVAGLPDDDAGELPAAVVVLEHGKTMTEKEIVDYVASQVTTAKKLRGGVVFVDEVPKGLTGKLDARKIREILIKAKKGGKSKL
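Purified P. pyralis luciferase (10nM final) with 10uM D-luciferin and 10uM ATP (Km levels) in 50mM Tris acetate pH 7.5, 10mM Mg acetate, 0.01% Tween-20, 0.05% BSA; qHTS 6-point titration, ~60 µM downward; luminescence read.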
Luc counter: blocks Kinase-Glo luciferase, a counter-screen artifact. Q27757. Kinase-Glo luciferase, ATP luminescence, 8 min. Potency, µM (top dose mostly 38.3 µM), for the others: at the top dose activity change, negative = inhibition, hits mostly inhibitors. 200,000 compounds, 0.28% hits; further: on the % scale 0 is the no-effect control and ±100 the full control effect; nearly all actives have a fitted effect of over 60% in size
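Kinase-Glo luciferase light output from ATP and luciferin was measured with 10 uM ATP, within the enzyme's linear range. Buffer: 50 mM imidazole pH 7.2, 50 mM KCl, 7 mM MgCl2, 0.01% Tween 20, 0.05% BSA; luminescence read after 8 min at ambient temperature.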
* = called active by the depositor; u = inconclusive; x = no result shown; [ ] = another dose, or the depositor's remark. The call rests on the fitted dose curve; in most records, active means well fitted curve in the direction sought with a large enough effect; inconclusive means small, poorly fitted or top-dose-only effect, or another doubt; inactive means no such curve, though single readings can be large; an effect the other way counts as inactive or inconclusive. Potency means the concentration at half of the fitted maximal effect.

SMILES	Rab9 promoter act	NPC1 prom act	SMN2 splice up	ELG1 genotox	FLuc counter	Luc counter
CCOc1ncc(S(=O)(=O)N2CCN(CC)CC2)cc1C(=O)O	1%	0%	x	3%	3%	x
CN(C)CCN(C(=O)c1ccco1)c1nc2cc3c(cc2s1)OCCO3	18%	18%	x	18µM*	-12%	x
CC(C)(C)c1ccc(-c2nnc3sc(-c4ccccn4)nn23)cc1	u	28%	-14%	u	9.5µM*	0%
CCCN(c1ccccc1F)S(=O)(=O)c1ccc2c(c1)C(C)(C)C(=O)N2C	x	x	x	x	-8%	x
CCN(C(=O)C1CCCN(S(=O)(=O)c2c(C)noc2/C=C/N(C)C)C1)c1cccc(C)c1 (stereo not drawn)	x	x	-11%	x	-8%	x
COc1ccc(/C=C2\SC(=O)N(CCNC(=O)C3CSC4(C)CCC(=O)N34)C2=O)cc1 (stereo not drawn)	17%	15%	x	1%	17µM*	x
Cc1nn(C(C)C(=O)NCc2cccc(F)c2)c(=O)c2c1sc1ccccc12 (stereo not drawn)	x	x	x	x	11µM*	x
CCCc1cc(=O)[nH]c(SCC(=O)Nc2ccc(Br)cc2Br)n1	-2%	-6%	15%	0%	u	2%
CC(=C\c1ccccc1)/C=C1/SC(=O)N(CCCC(=O)Nc2ccc(C(=O)O)cc2)C1=O	2%	17%	8%	u	17µM*	1%
COc1ccc([C@H]2CC(=O)C=C(/C=C/c3ccccc3)C2)cc1OC	-6%	1%	x	0%	-10%	x
O=C(O)CCC(=O)/C=C/c1ccccc1	12%	-3%	x	-2%	-11%	7%
CN1CCN(C(=S)NC(=O)c2ccc(C(C)(C)C)cc2)CC1	0%	-2%	-1%	1%	u	3%
COc1ccc(NC(=O)c2ccc(-c3csc(C)n3)cc2)cc1	2.8µM*	u	x	u	2.4µM*	x
O=C(N/C(=N\O)c1ccccc1)Nc1ccc(Cl)cc1	-5%	1%	x	u	17µM*	-2%
O=C(N/N=C/c1ccccc1F)c1cccc(NC(=O)c2ccccc2Cl)c1	17%	19%	x	7%	13µM*	x
CC(C)(C)C(=O)N1CCN(c2ccc(NC(=O)c3ccco3)cc2)CC1	0%	-6%	x	-2%	0%	x
Cn1ccc(C(=O)Nc2sc3c(c2C(N)=O)CCCCC3)n1	0.5µM*	1µM*	x	0.46µM*	0.6µM*	x
CCN1CCN(c2oc(-c3ccc(COc4ccc(C)cc4)o3)nc2C#N)CC1	x	x	x	x	-4%	x
CCCCC(CC)CNC(=O)CN1C(=O)CSc2ccc(S(=O)(=O)N3CCOCC3)cc21 (stereo not drawn)	x	x	x	x	2%	x
COc1ccc(C(=O)O/N=C(/c2cccs2)C(C)(C)C)cc1	1%	-2%	x	-1%	-11%	x
CC(=O)Nc1ccc(C2Nc3c(C)cc(C)cc3-c3cc(C)nn32)cc1 (stereo not drawn)	x	x	-4%	x	-11%	x
COc1ccccc1CCNC(=O)CCCn1c(=O)c2cccn2c2cccnc21	x	x	15%	x	5%	x
COc1ccc(CNC(=O)C(CCSC)NS(=O)(=O)c2ccc3c(c2)oc(=O)n3C)cc1 (stereo not drawn)	x	x	x	x	-1%	x
COC(=O)CNC(=O)C1(C)C=CCN1C(=O)c1ccccc1 (stereo not drawn)	u	15%	11µM*	u	15µM*	-1%
CCCC12CN3CC(CCC)(CN(C1)C3c1ccc(OCc3ccccc3)cc1)C2=O (stereo not drawn)	x	x	1%	x	0%	x
SMILES	Rab9 promoter act	NPC1 prom act	SMN2 splice up	ELG1 genotox	FLuc counter	Luc counter
CCCCCc1cccnc1	0%	4%	x	0%	1%	x
O=C1c2sc3nc4ccccc4n3c2C(=O)N1c1ccccc1Cl	14%	-3%	u	1%	u	0%
O=C(Nc1nc(=O)c2ccccc2s1)c1ccc(F)cc1	3.2µM*	u	14µM*	u	2.1µM*	-3%
COc1ccc(/C=N/NC(=O)c2sc3nc(C)cc(C)c3c2N)cc1	2%	2%	x	3%	9.5µM*	x
CC(C)c1ccc(C(=O)CSc2n[nH]c(-c3ccncc3)n2)cc1	3%	3%	33%	-1%	15µM*	11%
Cc1cc(C)c2c(N)c(C(=O)NCC3CCCCC3)sc2n1	u	u	11µM*	11µM*	24µM*	-6%
COc1ccc(CC(=O)Nc2cccc(-c3cn4ccccc4n3)c2)cc1	23%	2%	25%	-3%	8.5µM*	-5%
c1ccc(OCCSc2nnnn2-c2ccccc2)cc1	0.89µM*	2.5µM*	16µM*	3.7µM*	2.7µM*	-4%
C[C@H]1C(O)[C@@]23CCC4C5(C=[N+](CCO)C[C@]4(C)CCC5)C2C[C@@H]1C3 (stereo partly drawn)	x	x	4%	x	x	0%
COc1ccccc1NC(=O)Cn1c(=O)n(CCc2ccccc2)c(=O)c2c3c(sc21)CN(C(C)=O)CC3	x	x	0%	x	-7%	x
COc1ccc([C@]23Cc4cc(OC)c(OC)cc4C(O2)C2=C(CC4(CCCCC4)OC2=O)O3)cc1	-1%[1.84 µM]	1%[1.84 µM]	x	x	-8%[11.5 µM]	x
COC(=O)c1ccc(CSc2nnc(Nc3cccc(OC)c3)s2)o1	0%	0%	-22%	0%	u	0%
O=C(CCCOc1ccc(Cl)cc1Cl)N1CCc2ccccc2C1	-8%	-3%	-58%	1%	-17%	2%
COc1ccc(-n2nc(C(=O)N3CCC(C)CC3)c3c4ccccc4n(C)c3c2=O)cc1Cl	x	x	7%	x	-1%	x
O=C(Nc1cccnc1)c1cn(-c2ccccc2)nc1-c1cccs1	1%	18%	3%	9%	3µM*	11%
Cc1ccc2nc(-c3ccc(NC(=O)C4CCCO4)cc3)[nH]c2c1 (stereo not drawn)	0.32µM*	0.28µM*	0.56µM*	u	0.6µM*	-12%
Cc1ccccc1/C=C1\CCCc2ccccc2C1=O	0.89µM*	4µM*	10µM*	u	2.4µM*	u
COc1ccc(-c2cc(-c3cc(C)ccc3O)[nH]n2)cc1	-36%	-23%	x	u	12µM*	1%
CN(C)C(=O)c1cc(C(=O)c2ccc(C(F)(F)F)cc2)c[nH]1	u	u	x	u	13µM*	x
CCSc1nc2ccccc2[nH]1	-9%	6%	15%	-7%	-8%	-2%
CCCCN(C(=O)C1CC(=O)N(c2ccc(OC)cc2OC)C1)c1c(N)n(CC(C)C)c(=O)[nH]c1=O (stereo not drawn)	3%	0%	x	1%	6%	x
O=C(Cc1ccc(F)cc1)NCCc1csc2nc(-c3ccc(Cl)cc3)nn12	x	x	x	x	-7%	x
CCOC(=O)N1CCN(C(=O)CNC(=O)c2nn(-c3ccc(OC)cc3OC)c(=O)c3ccccc23)CC1	19%	15%	x	u	3.8µM*	x
Cc1cc(C)c2c(-n3cccc3)c(C(=O)NNS(=O)(=O)c3ccccc3)sc2n1	-3%	1%	-12%	0%	-1%	-3%
